Results filed as inconclusive are left out. Where a call stands in place of a potency, no number is given. Unmarked numbers belong to inactive results. Active and inactive are the calls of the source. The call rests on the fitted dose curve; in most records, active means well fitted inhibition curve with a large enough effect; inconclusive means small, poorly fitted or top-dose-only effect; inactive means flat fitted curve, though single readings scatter.
Target: Calcium and integrin-binding protein 1 (Homo sapiens) (UniProt Q99828)
Experiment: Primary qHTS for Identification of Calcium Integrin Binding Protein 1 (CIB1) Competitor (AID 1508620);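 further: GST tagged CIB1 binding a fluorescein labelled alphaIIb integrin peptide tracer; top concentration of the series differs between compounds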
Details: CIB1-GST / FITC-alphaIIb peptide fluorescence polarization; series mostly up to 114 µM
Outline: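 CIB1-GST (1 uM final) and compound incubated 15 min at room temperature before adding FITC-alphaIIb peptide tracer (100 nM final). Competition for binding read by fluorescence polarization (ex 480, em 540) after another 15 min at room temperature.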

Calcium and integrin-binding protein 1 (Homo sapiens), sequence (Q99828 whole entry, looked up): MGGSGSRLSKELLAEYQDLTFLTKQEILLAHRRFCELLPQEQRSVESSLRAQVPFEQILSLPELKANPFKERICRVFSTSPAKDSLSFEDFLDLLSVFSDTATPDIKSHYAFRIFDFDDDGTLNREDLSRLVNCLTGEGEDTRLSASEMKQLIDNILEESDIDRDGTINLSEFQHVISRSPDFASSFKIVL

| SMILES | Potency | activity change, negative = inhibition |
| --- | --- | --- |
| COc1nc2sc(C(=O)NC3CC3)c(N)c2c(C)c1Cl | inactive | – |
| O=C(O)COCCN1CCN([C@H](c2ccccc2)c2ccc(Cl)cc2)CC1 | inactive | – |
| C/C=C/C=C/C(O)=C1\C(=O)[C@]2(C)C3C(C(=O)CC/C=C/C)=C(O)C4(C)C1[C@]1(C)O[C@@]4(O)[C@@]3(C)O[C@@]12O | inactive | – |
| CC(C)=C/C=C\[C@H](C)[C@H]1CC[C@]2(C)C[C@@H]3C(C)=CC(=O)C3/C(CO)=C\C[C@@H]12 (stereo partly specified) | inactive | – |
| CC(=O)OC1/C(C)=C/C(=O)C(OC(C)=O)C(C)(C)/C=C/C(C)C(=O)C2(OC(C)=O)CC(C)C(OC(=O)c3ccccc3)C12 (stereo unspecified) | inactive | – |
| CC(O)c1cc(C(=O)N[C@@H](C)Cn2ccc(-c3ccc(C#N)c(Cl)c3)n2)n[nH]1 (stereo partly specified) | inactive | – |
| N#C[C@@H]1CCCN1C(=O)CNC12CC3CC(CC(O)(C3)C1)C2 | inactive | – |
| CCc1ccc(Cc2ccc3c(c2)[C@]2(OC3)O[C@H](CO)[C@@H](O)[C@H](O)[C@H]2O)cc1 | inactive | – |
| O=C1C=CC(O)(/C=C/C(=O)OC[C@H]2O[C@@H](Oc3ccc(O)cc3)[C@H](O)[C@@H](O)[C@@H]2O)C=C1 | inactive | – |
| CCC(C)C(=O)OC1CC(C)C=C2C=CC(C)C(CCC(O)CC(O)CC(=O)O)C21 (stereo unspecified) | inactive | – |
| Cc1c(F)cc(C(=O)NC2CC2)cc1-c1c(F)cn2c(C(C)(C)C)nnc2c1F | inactive | – |
| COc1ccc([C@@]2(O)c3c(ccc(CC=C(C)C)c3O)NC(=O)[C@@H]2OC)cc1 | inactive | – |
| CC(C)[N+]1(C)C2CCC1CC(OC(=O)C(CO)c1ccccc1)C2 (stereo unspecified) | inactive | – |
| C=C1CCC2C(C)(C)CCC[C@]2(C)[C@H]1C/C=C(\CO)C(=O)C(=O)O (stereo partly specified) | inactive | – |
| CC1=CCC2C(C)(C)CCC[C@]2(C)[C@@]12CC[C@](C)(CC(=O)O)O2 (stereo partly specified) | inactive | – |
| CC(CCC1(O)OC2CC3C4CCC5CC(O[C@@H]6O[C@H](CO)[C@@H](O)[C@H](O)[C@H]6O[C@@H]6O[C@@H](C)[C@H](O)[C@@H](O)[C@H]6O)C(O)CC5(C)C4CCC3(C)C2C1C)CO[C@@H]1O[C@H](CO)[C@@H](O)[C@H](O)[C@H]1O (stereo partly specified) | inactive | – |
| COC1/C=C/C(C)(O)C(SCC(N)C(=O)O)CC(=O)OC(C)C(C)CC/C=C/1C (stereo unspecified) | inactive | – |
| C=C1C(=O)OC2C1C(O)CC1(C)C(O)CCC(C=O)C21 (stereo unspecified) | inactive | – |

| SMILES | Potency | activity change, negative = inhibition |
| --- | --- | --- |
| C=CC1C(OC2OC(CO)C(O)C(O)C2O)OC=C(C(=O)OC)C1CC(=O)OCC1C(C)C(O)CC1C(CO)COC(=O)CC1C(C(=O)O)=COC(OC2OC(CO)C(O)C(O)C2O)/C1=C\C (stereo unspecified) | inactive | – |
| COC1C(=O)CCC2(CO2)C1(O)C1(C)OC1CC=C(C)C (stereo unspecified) | inactive | – |
| CN1CCN(C(=O)c2ccc3cc(CCNc4ncnc5ccc(C#N)cc45)ccc3c2)CC1 | inactive | – |
| Fc1ccc2nc(CCC#Cc3ccccn3)cn2c1 | inactive | – |
| CCC[C@@H]1O[C@@H]2C[C@H]3[C@@H]4CCC5=CC(=O)C=C[C@]5(C)[C@H]4[C@@H](O)C[C@]3(C)[C@]2(C(=O)CO)O1 | inactive | – |
| C[C@@H]1O[C@@H](O[C@H]2[C@H](OC(=O)[C@]34CCC(C)(C)C[C@H]3C3=CCC5[C@@]6(C)C[C@H](O)[C@H](O[C@@H]7O[C@H](CO)[C@@H](O[C@H]8OC[C@](O)(CO)[C@H]8O)[C@H](O)[C@H]7O)[C@@](C)(CO)C6[C@H](O)C[C@@]5(C)[C@]3(C)C[C@H]4O)OC[C@H](O)[C@@H]2O)[C@H](O)[C@H](O)[C@H]1O[C@@H]1OC[C@@H](O)[C@H](O[C@@H]2OC[C@](O)(CO)[C@H]2O)[C@H]1O (stereo partly specified) | – | -2.92% [at 12.4 µM] |
| C=C1C(=O)OC2CC3(C)C(CC12)C(C)=CC(O)C3OC(C)=O (stereo unspecified) | inactive | – |
| C[C@@H]1O[C@@H](O[C@@H]2[C@@H](O[C@@H]3O[C@@H](C)[C@H](O[C@@H]4OC[C@H](O)[C@H](O[C@@H]5OC[C@@H](O)[C@H](O)[C@H]5O)[C@H]4O)[C@@H](O[C@@H]4OC[C@](O)(CO)[C@H]4O)[C@H]3O)[C@H](OC(=O)[C@]34CCC(C)(C)C[C@H]3C3=CCC5[C@@]6(C)C[C@H](O)[C@H](O[C@@H]7O[C@H](CO[C@@H]8OC[C@H](O)[C@H](O)[C@H]8O)[C@@H](O)[C@H](O)[C@H]7O)C(C)(C)C6CC[C@@]5(C)[C@]3(C)C[C@H]4O)OC[C@H]2O)[C@H](O)[C@H](O)[C@H]1O (stereo partly specified) | – | -4.21% [at 12.4 µM] |
| O=S(=O)(Nc1ccccn1)c1ccc(N=Cc2c(O)[nH]c3ccc4ncsc4c23)cc1 | inactive | – |
| C[C@@H]1O[C@@H](O[C@H]2[C@H](O[C@H]3CC[C@@]4(C)C(CC[C@]5(C)C4C=C[C@]46OC[C@@]7(CCC(C)(C)C[C@H]74)[C@@H](O)C[C@]65C)[C@]3(C)CO)O[C@H](CO)[C@@H](O)[C@@H]2O[C@@H]2O[C@H](CO)[C@@H](O[C@@H]3O[C@@H](C)[C@H](O)[C@@H](O)[C@H]3O)[C@H](O)[C@H]2O)[C@H](O)[C@H](O)[C@H]1O (stereo partly specified) | inactive | – |
| C=C(C)[C@@H]1CC[C@]2(C)CC[C@]3(C)[C@H](CC[C@@H]4[C@@]5(C)CC[C@@H](O)C(C)(C)[C@@H]5CC[C@]43C)[C@@H]12 | inactive | – |
| C[C@@H]1O[C@@H](O[C@H]2[C@H](OC(=O)[C@]34CCC(C)(C)C[C@H]3C3=CCC5[C@@]6(C)C[C@H](O)[C@H](O[C@@H]7O[C@H](CO)[C@@H](O)[C@H](O)[C@H]7O)[C@@](C)(CO)C6[C@H](O)C[C@@]5(C)[C@]3(C)C[C@H]4O)OC[C@H](O)[C@@H]2O)[C@H](O)[C@H](O)[C@H]1O[C@@H]1OC[C@@H](O)[C@H](O[C@H]2OC[C@](O)(CO)[C@H]2O)[C@H]1O (stereo partly specified) | – | 3.47% [at 12.4 µM] |
| COc1cc2oc(-c3ccc(O)cc3O)cc2c(OC)c1CC=C(C)C | inactive | – |
| COC(=O)[C@H](O)[C@H]1C(C)(C)[C@H](OC(=O)C(C)C)[C@@]2(O)C(=O)[C@]1(C)C1CC[C@]3(C)C(CC(=O)O[C@H]3c3ccoc3)[C@]13O[C@@H]32 (stereo partly specified) | inactive | – |
| CC(c1ncncc1F)C(O)(Cn1cncn1)c1ccc(F)cc1F (stereo unspecified) | inactive | – |
| CC(=O)O[C@H]1C[C@@]2(C)[C@@H](CC[C@H]3[C@@]4(C)C=CC(=O)[C@@H](C)[C@@H]4[C@H](O)C(=O)[C@@]32C)/C1=C(/CCC=C(C)C)C(=O)O | inactive | – |
| O=C(Nc1ccccc1-c1cn2c(CN3CCNCC3)csc2n1)c1ccc2ccccc2n1 | inactive | – |
| COc1c(/C=C/C(C)(C)O)ccc2c1C(=O)OCc1cc(C)cc(O)c1O2 | inactive | – |

From PubChem BioAssay (NCATS)
